SW480 rereplic: inducers of DNA re-replication in SW480 colon cancer cells | SW480 DNA re-replication, Hoechst DNA content imaging, 48 h | Potency, µM (titrated, usually from 46.1 µM), most hits filed as activators | 340,000 compounds, 1.8% hits; note: nearly all actives have a fitted effect of over 55% in size
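DNA re-replication was detected as more nuclei of elevated Hoechst intensity after 48 hr exposure to compound (23 nL pinned per well of 250 cells).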
MCF10A rereplic: DNA re-replication induction in MCF 10a cells | MCF 10A DNA re-replication, Hoechst nuclear intensity, 48 h | Potency, µM (doses to about 46.1 µM), hits mostly activators | 350,000 compounds, 2.9% hits | AID 624296; note: nearly all actives have a fitted effect of over 50% in size
ELG1 DNA repair: ELG1-dependent DNA repair inhibition | AID 504467 | HEK293T ELG1-luciferase reporter, luminescence, 16 h; DNA damage induced by 5-fluorouridine | Potency, µM (doses to about 46.1 µM), most hits filed as inhibitors | 330,000 compounds, 2.3% hits; note: nearly all actives have a fitted effect of over 55% in size
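5-Fluorouridine DNA damage + compound/DMSO, 2,000 cells/well, 16 h, 37 °C/5% CO2. ONE-Glo, 30 min RT, luminescence. Readout = decrease in reporter signal.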
RORgamma inh: blocks mouse ROR gamma transcriptional activity | Potency, µM (titrated, usually from 53.6 µM), most hits filed as inhibitors | P51450 | AID 2551 | Drosophila S2 Gal4-RORgamma UAS-luciferase reporter, 20 h | 310,000 compounds, 5.4% hits; note: nearly all actives have a fitted effect of over 60% in size
Target sequence (P51450 whole entry, looked up, the tested form may be a part): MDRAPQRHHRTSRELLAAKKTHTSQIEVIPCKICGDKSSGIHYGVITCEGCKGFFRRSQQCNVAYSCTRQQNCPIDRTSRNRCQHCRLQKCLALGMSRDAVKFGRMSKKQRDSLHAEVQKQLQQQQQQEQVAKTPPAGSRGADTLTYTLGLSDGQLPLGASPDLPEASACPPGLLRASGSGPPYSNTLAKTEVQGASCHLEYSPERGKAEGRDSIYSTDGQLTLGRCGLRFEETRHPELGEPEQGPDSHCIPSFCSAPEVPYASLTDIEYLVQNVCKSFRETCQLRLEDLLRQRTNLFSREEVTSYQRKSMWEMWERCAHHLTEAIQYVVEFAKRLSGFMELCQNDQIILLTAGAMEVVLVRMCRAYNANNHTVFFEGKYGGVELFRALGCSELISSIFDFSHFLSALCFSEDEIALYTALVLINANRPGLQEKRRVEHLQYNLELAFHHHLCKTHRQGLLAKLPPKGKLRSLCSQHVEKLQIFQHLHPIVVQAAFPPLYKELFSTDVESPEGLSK
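Stably transfected Drosophila Schneider cells are the test system, with ROR gamma fused to Gal4 and luciferase under UAS control; luminescence is read after 20 hr of 700 uM copper sulfate induction at ambient temperature.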
VP16 counter: counter-screen for ROR gamma inhibitors: Gal4-VP16 reporter | Drosophila S2 Gal4-VP16 UAS-luciferase, luminescence, 20 h | Potency, µM (titrated, usually from 53.6 µM), most hits filed as inhibitors | 310,000 compounds, 3.5% hits;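 note: Gal4-VP16 expression switched on by copper sulfate through the metallothionein promoter; nearly all actives have a fitted effect of over 50% in size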
A number is an active result; i = inactive; ? = inconclusive; nt = not tested or not shown; [ ] = dose if it differs, or a comment. Hits are enriched below; roughly 10% of the tested compounds scored in any of these assays. Calls come from the whole dose curve; as a rule, active = well fitted curve in the direction sought with a large enough effect; inconclusive = small, poorly fitted or top-dose-only effect, or another doubt; inactive = no such curve, though single readings can be large; an effect the other way counts as inactive or inconclusive.

SMILES	SW480 rereplic	MCF10A rereplic	ELG1 DNA repair	RORgamma inh	VP16 counter
O=C(NCc1cccnc1)/C(=C\c1ccc(-c2ccc(Br)cc2)o1)S(=O)(=O)c1ccccc1	15µM	7.3µM	21µM	?	?
Cc1ccc(NC(=O)N2CCCn3c(SCC(=O)c4ccccc4)nnc32)cc1	i	i	i	i	i
COc1ccc(CNc2ccc(S(N)(=O)=O)cc2)c(OC)c1OC	i	i	i	?	20µM
O=[N+]([O-])c1ccc(Cl)c(/C=N/n2c(C3CCCCC3)n[nH]c2=S)c1	i	i	?	i	i
Cc1nn(-c2ccccc2)c(Cl)c1/C=C(\C#N)C(=O)NC(C)C	?	23.1µM	?	?	?
Cc1cccnc1N(C(=O)Nc1ccccc1)C1=NCC(C)(C)S1	i	i	i	10µM	?
Cc1ccc(C)[n+](CC(=O)c2ccc(-c3ccccc3)cc2)c1	i	?	7.3µM	?	i
Cc1ccc(NC(=O)CN(C)CC(=O)Nc2ccc(F)c(Cl)c2)cc1	i	21µM	i	i	i
CC(C)c1ccc(NC(=O)NCc2ccccn2)cc1	i	i	?	i	i
CN(CC(=O)Nc1ccccc1Cl)C(=O)COC(=O)/C=C/c1ccc(C(F)(F)F)cc1	i	i	i	i	i
O=c1cnn(-c2ccccc2)c(-c2ccccc2)c1	?	i	i	i	i
CCCNc1nc(C)nc2c1cnn2CCc1ccccc1	i	i	?	i	i
CCn1nc(C)c(CN2CCN(Cc3ccsc3)C(CCO)C2)c1C (centres undefined)	i[1.84 µM]	i	i	i	i
CCOc1ccc(NC(=S)NCCCc2ccccc2)cc1	i	?	i	5µM	?
Cc1nc(N2CCN(S(=O)(=O)c3ccccc3C#N)CC2)c2c(-c3cccs3)csc2n1	i	?	18µM	i	i
Cc1ccc(-n2nc3c(=O)n(CCCC(=O)NCC(C)c4ccccc4)nc(C)c3c2C)cc1 (centres undefined)	i	i	i	i	i
O=C(N/N=C/c1ccc[nH]1)c1cc2ccccc2cc1O	?	i	i	1.12µM	?
C=CCOc1ccc(CN(C)Cc2nc3cc(C(F)(F)F)ccc3c(=O)[nH]2)cc1	i[1.84 µM]	i	i	7.1µM	?
Cc1cccn2c(=O)c3cc(C(=O)NCCc4ccccc4)c(=N)n(CC4CCCO4)c3nc12 (centres undefined)	i	?	i	i	i
O=C(NCCC1CC1(Cl)Cl)c1ccc([N+](=O)[O-])cc1 (centres undefined)	i	i	?	i	i
O=C(O)CCCC(=O)N1N=C(c2ccccc2)CC1c1ccc2c(c1)OCO2 (centres undefined)	i	i	i	i	i
CC(=O)Oc1ccc(-c2cccc(C(=O)N(C)c3ccc(O)cc3)c2)cc1	i	i	i	i	i
O=C1C(Cc2ccc(O)cc2)NC(=S)N1C1CCCCC1 (centres undefined)	i	i	i	i	i
O=C(Nc1nncs1)C(Sc1ccccc1)c1ccccc1 (centres undefined)	i	i	i	11µM	i
N#Cc1c(N)n(CCc2ccc(F)cc2)c2nc3ccccc3nc12	15µM	?	i	i	i
SMILES	SW480 rereplic	MCF10A rereplic	ELG1 DNA repair	RORgamma inh	VP16 counter
Cc1nnc(-c2ccc(N3CCOCC3)c([N+](=O)[O-])c2)o1	i	i	?	nt	nt
Cc1ccnc(NS(=O)(=O)c2ccc(Oc3ccccc3)cc2)c1	i	i	?	i	i
COc1cccc(NC(=O)NNC(=O)CN2C(=O)COc3ccccc32)c1	i	i	i	i	i
CCC1(c2ccccc2)NC(=S)N(c2cccc(C)c2C)N1 (centres undefined)	i	i	i	1.3µM	7.9µM
Cn1ccnc1C(O)c1cc(C(C)(C)C)c(O)c(C(C)(C)C)c1 (centres undefined)	i	i	i	10µM	?
NC(=O)c1cc([N+](=O)[O-])ccc1NCCN1C(=O)c2ccccc2C1=O	nt	nt	i	i	i
COc1ccc(C(=O)Nc2ccccc2N2CCCC2)cc1S(=O)(=O)N1CCOCC1	i	i	i	nt	nt
COc1cccc(N2[C@@H](CC(=O)O)c3ccc(/C=C/C(=O)O)cc3S2(=O)=O)c1	i	i	nt	nt	nt
CCNC(=S)Nc1ccc(Cl)cc1Cl	i	i	i	11µM	i
COc1ccccc1OCCNC(=O)CN(c1cccc(C)c1)S(=O)(=O)c1ccccc1	i	i	?	i	i
O=C(c1ccc2c(=O)n(Cc3ccccc3Cl)c(=S)[nH]c2c1)N1CCCC1	i	i	i	11µM	?
CC(=O)N1c2ccc(S(=O)(=O)NCCC(=O)NCc3ccc(Cl)cc3)cc2CC1C (centres undefined)	i	i	?	i	i
Cc1ccc(NC(=O)COC(=O)c2ccccc2Cl)cc1S(=O)(=O)N(C)C	i	i	i	i	i
COc1ccccc1-c1nc(S(=O)(=O)c2ccccc2)c(N2CCOCC2)o1	i	i	i	i	i
Cc1cc(Br)ccc1SCC(=O)N1CCN(S(=O)(=O)c2ccccc2)CC1	i	i	?	?	7.08µM
Cc1ccc(OCCn2c(=S)[nH]c3ccccc32)c(C(C)C)c1	i	?	?	3.5µM	4µM
CCc1nnc(NC(=O)CN2C(=O)/C(=C/c3cc(OC)c(OC)c(OC)c3)SC2=S)s1	i	?	i	16µM	?
COc1cccc(-c2nnc(NC(=O)c3ccc4ncsc4c3)o2)c1	i	6.51µM	i	0.562µM	0.562µM
COc1ccc(OC)c(S(=O)(=O)N/N=C\c2ccc3c(c2)OCO3)c1	i	i	?	i	i
CC1=CC(=O)C=C(C)C1=NOS(=O)(=O)c1ccccc1	7.31µM	7.31µM	?	17.8µM	17.8µM
COc1cccc(CNC(=S)Nc2cc(C)ccc2C)c1	i	i	i	3.2µM	6.3µM
CCN(CC(=O)NCc1ccncc1)S(=O)(=O)c1ccccc1	i	i	i	i	i
COc1cc(COC(=O)Oc2ccc(CNC(C)=O)cc2OC)c([N+](=O)[O-])cc1OC	i	i	i	nt	nt
Cc1cc(NC(=O)c2c([N+](=O)[O-])cnn2C)no1	i	i	i	i	i
C=CCN1C(=O)/C(=C/c2ccc(OC)cc2)S/C1=N/c1nccs1	i	i	i	5.01µM	i
CS(=O)(=O)c1ccc2nc(NC(=O)c3cc(-c4ccccc4)nn3-c3ccccc3)sc2c1	i	i	7.3µM	i	i
Cc1cc(N2CCN(C)CC2)nc2ccc(NC(=S)NCc3cccs3)cc12	?	9.2µM	i	i	i
CCOC(=O)CSc1nc2ccccc2c(=O)n1NC(=O)c1ccccc1	i	i	?	i	i
COc1ccc(Nc2nc3cc(C)ccc3cc2C#N)cc1	i	i	i	i	i
CCOc1ccc(N2CC(C(=O)Nc3nnc(Cc4ccccc4)s3)CC2=O)cc1 (centres undefined)	i	i	i	i	i

Assay outcomes as filed in PubChem BioAssay.
